Reporter increase data for 60 molecules are collected here from PubChem BioAssay AID588692 (Broad Institute, 2011).

The campaign covered roughly 360,000 compounds. About 830 (0.23%) were called active. Shown is part of a subset that was picked to be rich in actives. Values without a mark were called inactive.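 Rule for the calls: active = mean luciferase reporter signal, scaled so untreated is 0 and the glycosylation-blocking control 100, at or above a set limit in every replicate; inconclusive = mean reaches the limit but not every replicate does; inactive = mean below the limit.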

A short description of this experiment: increase of ERlucT glycosylation luciferase signal, primary screen, N-linked glycosylation inhibitor project, D54 ERlucT cells, luminescence, set 2 (AID 588692).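 Note: luciferase carries N-glycosylation sites so blocking glycosylation raises the light; 0% = median of neutral control wells and 100% = median of 100 nM tunicamycin wells.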 The following applies: 24 h, at 12.5 µM, hits give high values, percent of 100 nM tunicamycin response.
Regarding `Cc1[nH]n(C(N)=S)c(=O)c1N=Nc1ccc(Cl)cc1Cl`, the reporter increase was -0.0505%.

For the molecule `Cc1ccc2nc(-c3ccncc3)cc(C(=O)Nc3ccc(OC(F)F)cc3)c2c1`, the reporter increase is -8.25%.

Consider `Cc1cc(F)ccc1N1CCC(N2CCN(C)C(CCO)C2)CC1` (stereo not given), for which the reporter increase is -1.14%.

In the case of `Cc1cc(C)c2nc(SCC(=O)N(C)C3CCS(=O)(=O)C3)cc(C)c2c1` (stereo not given), the reporter increase was -2.35%.

As for `CCCNC(=O)C1(C)CCN(Cc2ccc(Cl)c(Cl)c2)C1` (stereo not given), the reporter increase is 0.635%.

Take `COc1ccc(C)cc1NC(=O)CSc1cccc[n+]1[O-]`: the reporter increase was 1.45%.

As for `CC(C)(Oc1ccc(C2CC2(Cl)Cl)cc1)C(=O)O` (stereo not given), the reporter increase was 4.07%.

Consider `Cc1nc(-c2ccccc2)sc1-c1nnc(C2CC2)o1`, for which the reporter increase is 0.986%.

Consider `Cc1cccc(C)c1OCCN1CCOCC1`, for which the reporter increase is -0.152%.

On to `CCOC(=O)C1CCCN(Cc2nc(N)nc(Nc3ccc(C)cc3)n2)C1` (stereo not given), for which the reporter increase is 1.57%.

Regarding `O=C1/C(=C\c2ccc(O)cc2)CCC1CNc1ccc(Cl)cc1` (stereo not given), the reporter increase was 10.4%.

As for `Cc1ccc(OCC(=O)Nc2ccc(NC(=O)c3cccs3)cc2)c(C)c1`, the reporter increase was 79.9% (active).

Regarding `CC(=O)NCC(=O)N(Cc1ccco1)C1(C(=O)NC2CCCC2)CCCCC1`, the reporter increase is -0.741%.

With `CN(C)C(=O)c1coc2nc3ccccc3nc12`, the reporter increase is 0.129%.

As to `CC1(C)Cc2c(cnn2-c2cccc(F)c2)C(NC(=O)c2cc[n+]([O-])cc2)C1` (stereo not given), the reporter increase was 1.53%.

With `CN(C)c1ccc(/C=C/C(=O)c2ccc(C(C)(C)C)cc2)cc1[N+](=O)[O-]`, the reporter increase was 32.9% (active).

Turning to `O=C(OC(C(=O)NC1CCCC1)c1ccc(F)cc1)c1ccno1` (stereo not given), the reporter increase is 3.11%.

With `COc1ccc(C(C)C)cc1-c1ccc2nncn2c1`, the reporter increase was -0.123%.

Turning to `Cc1cc(Cl)ccc1N1C(=O)CC(SCCC(=O)O)C1=O` (stereo not given), the reporter increase is 1.84%.

`O=C(Cc1ccccc1)Nc1ccc(C(=O)Nc2ccccc2C(=O)O)cc1`: the reporter increase was 1.55%.

For `Cc1ccc2c(c1)NC(=O)[C@@]1(C)[C@@H](c3ccccc3)[C@H]3COc4ccc(Cl)cc4[C@@H]3N1C2=O`, the reporter increase is 19.6%.

As to `CC(Sc1nncs1)C(=O)NCc1ccc2c(c1)OCO2` (stereo not given), the reporter increase was -1.14%.

As to `O=C(NCc1ccc2c(c1)OCO2)c1cc([N+](=O)[O-])ccc1N1CCOCC1`, the reporter increase was 25.7% (active).

As for `Cc1cc(O)ccc1-c1cc(C(=O)NCc2cc(C(F)(F)F)cc(C(F)(F)F)c2)[nH]n1`, the reporter increase is 1.18%.

In the case of `O=C(Nc1cccc(Cc2ccccc2)c1)Nc1ccc2nc([C@@H]3O[C@H](CO)[C@@H](O)[C@H](O)[C@H]3O)[nH]c2c1`, the reporter increase was 0.008%.

As for `Cc1cccc(N2C(=O)N3[C@H](c4ccc(F)cc4)[C@@H]4C(=O)N(C5CCCCC5)C(=O)[C@@H]4[C@]3(Cc3ccccc3)C2=O)c1`, the reporter increase is 78.2% (active).

`Cc1ccccc1Nc1nc(N)nc(CN2CCN(c3ccccn3)CC2)n1`: the reporter increase is 1.95%.

For `CC(C)c1ccc(NC(=O)CCN2C(=O)c3ccc([N+](=O)[O-])cc3C2=O)cc1`, the reporter increase is 1.26%.

Turning to `CC(C)OCCCNC(=S)N1CCC(C(=O)c2ccc3c(c2)OCCO3)CC1`, the reporter increase was -1.26%.

Take `CCn1nc(C(=O)NNC(=O)C2CSC3(C)CCC(=O)N23)c2ccccc2c1=O` (stereo not given): the reporter increase is -0.092%.

Consider `COc1ccccc1-c1nnc2n1N=C(c1ccc(OC(F)F)c(OCC3CC3)c1)CS2`, for which the reporter increase was 5.65%.

`COc1ccc(C(=O)NCC(c2ccco2)N2CCc3ccccc32)cc1OC` (stereo not given): the reporter increase was 2.39%.

As for `C/C(=N\OCC(=O)Nc1ccc(Br)cc1)c1cccs1`, the reporter increase was 2.32%.

For the molecule `COc1ccc(Cl)cc1NS(=O)(=O)c1cccc(C(=O)NC2CCC(O)CC2)c1` (stereo not given), the reporter increase was -1%.

Regarding `COc1ccc(C2=Nn3c(nnc3-c3ccccc3OC)SC2)cc1OC1CCCC1`, the reporter increase was 33.9% (active).

As for `CN(C)S(=O)(=O)c1ccc(N2CCCC2)c(C(=O)NCc2ccccc2)c1`, the reporter increase is -1.02%.

Turning to `Cc1cccc(S(=O)(=O)N2CN(CC3CCCO3)c3nc4ccccc4nc32)c1` (stereo not given), the reporter increase is 0.557%.

Take `CC(CNS(=O)(=O)c1ccc(Br)cc1)CN(C)C` (stereo not given): the reporter increase is 0.673%.

With `Cc1cc(C)c2nc3nc(C)cc(C)c3c(N)c2c1`, the reporter increase is 79% (active).

`CCN(CC)CCOc1ccc2c(c1)C(=NNC(=O)c1ccccn1)c1cc(OCCN(CC)CC)ccc1-2`: the reporter increase is 68.7% (active).

Take `O=c1c2cc(-c3ccccc3)sc2nc2n1N=C(c1cccs1)CS2`: the reporter increase is -9.8%.

As to `CCN(C(=O)c1cc([N+](=O)[O-])ccc1NCc1cccnc1)c1ccccc1`, the reporter increase is -2.09%.

On to `O=c1ccc2cc(S(=O)(=O)NCCCc3ccccc3)ccc2[nH]1`, for which the reporter increase was -0.159%.

On to `O=C(N/N=C\c1cccc(Br)c1)c1ccccc1-n1cccc1`, for which the reporter increase is 0.034%.

With `Cn1c(CCN2CCN(c3ccccn3)CC2)nc2cc(NS(=O)(=O)c3ccc(F)cc3)ccc21`, the reporter increase is -5.5%.

`COc1cc(N/C=C2\CC(=O)NC(C)=C2C#N)cc(OC)c1OC`: the reporter increase was 0.911%.

Turning to `CC[C@H](C)C(=O)N[C@H]1CCCN1C(=O)/C=C/c1ccccc1`, the reporter increase is -0.751%.

On to `COc1cc(OC)cc(C(=O)NCCCn2ccnc2)c1`, for which the reporter increase was -1.14%.

As to `COc1cc(OC)c2c(-c3cccc(-c4cccc(N)c4)c3)cc(=O)oc2c1`, the reporter increase was 4.55%.

Turning to `CSc1ccc(/C=N/N2CCN(Cc3ccccc3Cl)CC2)cc1`, the reporter increase is 2.53%.

On to `C[C@@H]1CN([C@@H](C)CO)C(=O)c2cc(Br)cnc2O[C@@H]1CN(C)C(=O)C1CCCCC1`, for which the reporter increase was -0.264%.

Consider `Cc1ccc(S(=O)(=O)NC(=O)N2CCCN(Cc3ccc(F)cc3)CC2)cc1`, for which the reporter increase was -2.48%.

As for `CSc1cc(C)n(-c2ccccc2C)c(=S)c1C(C)=O`, the reporter increase was -0.347%.

On to `Cn1c(=O)n(C)c2cc(S(=O)(=O)Nc3ccc(F)cc3)ccc21`, for which the reporter increase is 2.56%.

As to `O=C(COc1ccc(Cl)cc1)Nc1ccc2oc(=O)ccc2c1`, the reporter increase was -2%.

As to `O=[N+]([O-])c1cc(S(=O)(=O)Nc2cccc(Cl)c2)ccc1N=Nc1c(O)[nH]c2ccccc12`, the reporter increase is -5.47%.

Consider `O=C(NCCCn1ccnc1)c1cc(-c2ccccc2)on1`, for which the reporter increase was 86.5% (active).

On to `Cn1c(=O)n(C)c2cc(C(=O)Nc3ccc4c(c3)OCO4)ccc21`, for which the reporter increase is 70.1% (active).

On to `CCCNC(=O)C1(C)CCCN(C(=O)c2oc3ccccc3c2C)C1` (stereo not given), for which the reporter increase was -0.622%.

`Nc1ccc(C(=O)Nc2ccccc2N)cc1`: the reporter increase was 69.6% (active).
